Screening results from PubChem BioAssay.
PTHR1 ag = PTHR1 (human) receptor agonism. 0.075% of 410,000 active. Potency, µM (top dose mostly 115 µM), actives largely listed as activators. AID 743266. HEK293 GP2 PTHR1 cells, GloSensor cAMP luminescence, 1 h. Q03431; also: nearly all actives have a fitted effect of over 55% in size
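HEK-293-derived GP2 cells expressing PTHR1 and a GloSensor cAMP reporter, 3,000/well, plated overnight, given luciferin plus IBMX (each 0.5 mM as added) for 1 h at 37 °C, then compound for 1 h at 37 °C. Luminescence was read after 15 min at room temperature.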
LDHA inh = inhibitors of human lactate dehydrogenase A | P00338 | purified LDHA, NADH/diaphorase-resazurin fluorescence; stronger effect = lower value | activity change, % (values are at about 110 or 230 µM) | 0.15% of 480,000 active | AID 1347041; in the data active = activity change below about -30%; inconclusive = mostly about -25% to -30%
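Human LDH5 (2 nM) was incubated with 0.06 mM NADH and 0.2 mM pyruvate for 5 min at room temperature in Tris pH 7.4. Remaining NADH was coupled through diaphorase/resazurin, and resorufin fluorescence was read at 0 and 20 min.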
GLP-1R agonist = GLP-1 receptor (human) agonism | P43220 | HEK293 GLP-1R CRE-luciferase, luminescence, 4-6 h; cells express a hypersensitive GLP-1R form | Potency, µM (titrated, usually from 45.6 µM), usual class: activators | 0.007% of 380,000 active | AID 624172
Target sequence (P43220 whole entry, looked up): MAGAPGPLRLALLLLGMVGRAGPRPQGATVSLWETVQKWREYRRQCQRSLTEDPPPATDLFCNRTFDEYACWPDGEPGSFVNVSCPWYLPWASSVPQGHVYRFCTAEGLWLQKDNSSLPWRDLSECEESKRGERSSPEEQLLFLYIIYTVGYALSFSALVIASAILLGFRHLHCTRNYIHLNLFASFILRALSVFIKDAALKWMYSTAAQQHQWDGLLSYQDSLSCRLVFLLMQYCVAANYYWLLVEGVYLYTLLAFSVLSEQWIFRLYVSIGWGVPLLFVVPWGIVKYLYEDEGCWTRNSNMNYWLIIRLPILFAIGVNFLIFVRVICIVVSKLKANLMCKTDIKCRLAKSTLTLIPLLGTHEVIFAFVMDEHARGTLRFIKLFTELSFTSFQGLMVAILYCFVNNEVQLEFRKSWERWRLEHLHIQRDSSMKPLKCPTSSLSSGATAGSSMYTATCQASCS
GLP-1R inv ag = GLP-1 receptor (human) inverse agonism | P43220 | Potency, µM (doses to about 38.3 µM), hits mostly inhibitors | HEK293 GLP-1R CRE-luciferase, luminescence, 24 h; GLP-1R form is constitutively active | 1.6% of 410,000 active; also: nearly all actives have a fitted effect of over 55% in size
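HEK293 cells stably co-expressing a cAMP-responsive luciferase reporter and constitutively active GLP-1R were seeded, incubated 12 h, then exposed to compounds for 24 h at 37 C. Luminescence was read 12 min after detection reagent; inverse agonists lower signal.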
HEK293 tox = cytotoxicity counter-screen for GLP-1 receptor inverse agonists | HEK293 cAMP-luciferase reporter cells, luminescence, 24 h | AID 624418 | 0.13% of 410,000 active | Potency, µM (top dose mostly 38.3 µM), hits mostly inhibitors;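 also: loss of luciferase light is scored as toxicity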
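MLSMR compounds, 24 hr on cells at 37 deg C/5% CO2; luminescence after luciferase reagent (12 min RT). Inhibition counted as the undesired cytotoxic outcome.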
mIDH1 inhibitor = blocks human mutant IDH1 R132H enzyme | 0.093% of 390,000 active | IDH1-R132H enzyme, NADPH consumption, diaphorase/resazurin fluorescence | Potency, µM (doses to about 76.6 µM), usual class: inhibitors | AID 602179 | O75874; also: nearly all actives have a fitted effect of over 65% in size
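IDH1-R132H (0.5 ug/mL dispensed) in pH 7.5 Tris buffer was preincubated 30 min with compound, then given a substrate mix of 0.016 mM NADPH and 2 mM alpha-KG for 80 min at room temperature; remaining NADPH was read by diaphorase/resazurin fluorescence.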
Numbers stand for hits; n = inactive; u = inconclusive; x = no result given. Rows were chosen to be rich in hits. Some 1.7% of all compounds tested hit in one or more screens of this group. Unless noted, calls follow the shape of the dose curve; as a rule, active = well fitted curve in the direction sought with a large enough effect; inconclusive = small, poorly fitted or top-dose-only effect, or another doubt; inactive = no such curve, though single readings can be large; an effect the other way counts as inactive or inconclusive.

SMILES | PTHR1 ag | LDHA inh | GLP-1R agonist | GLP-1R inv ag | HEK293 tox | mIDH1 inhibitor
O=C(OCc1cn([C@@H]2CN(C(=O)C3CCCCC3)[C@@H](c3ccc(Cl)cc3)C[C@H]2O)nn1)c1ccccc1 | n | -35 | n | n | n | n
Cc1ccc(C)c(OCCC(=O)Nc2cc(S(=O)(=O)N3CCCCC3)ccc2C)c1 | n | n | n | 11.2µM | n | n
N#C/C(=C\c1ccc(OCc2cccc(C(=O)O)c2)cc1)C(=O)NCc1ccco1 | n | n | n | 8.91µM | n | n
Cc1cc(C(=O)NNC(=O)c2c(-c3c(Cl)cccc3Cl)noc2C)no1 | n | n | n | n | n | n
CCC1CN(C(=O)NCc2ccc(F)cc2)c2cc(Cl)ccc2O1 (stereo unspecified) | n | n | n | 10µM | n | n
COC(=O)c1ccccc1-c1ccc(/C=N/Nc2nc(N3CCCC3)nc(N3CCCC3)n2)o1 | n | n | n | 10µM | u | n
CCCCCC(=O)N1C[C@@H](n2cc(-c3ccc(F)cc3)nn2)[C@H](O)C[C@@H]1c1ccc(OC)cc1 | n | n | n | 11µM | n | n
CNc1ccccc1C(C)(C)c1cc(-c2cccc(Br)c2)no1 | n | n | n | 2.8µM | n | n
COc1ccc(Br)cc1CNC(=O)CCC(=O)N1CCSc2nc(C)cc(C)c21 | x | n | x | x | x | x
OCC1(Cc2ccc(Cl)cc2)CCN(CCCc2ccccc2)CC1 | n | n | n | u | u | n
CCOc1cc(S(=O)(=O)n2cc(-c3ccc(F)cc3)c(N)n2)cc(OCC)c1OCC | n | n | n | 2.2µM | u | n
CS(=O)(=O)c1cccc(C(=O)Nc2ccc(-c3ccccc3)cc2)c1 | x | n | x | x | x | x
CC(C)(C)c1ccc(OCCNC(=S)Nc2ccccc2)cc1 | n | n | n | 10µM | 5.62µM | n
O=C(O)c1ccccc1N/N=C\c1ccnc2ccccc12 | n | u | n | 4.5µM | n | n
COc1ccc(N2CCCCS2(=O)=O)cc1S(=O)(=O)N1CCC2(CC1)OCCO2 | x | n | x | x | x | x
CCOC(=O)c1c(C)oc2c1c(C=NCC1CCCO1)c(O)c1ccccc12 (stereo unspecified) | n | n | n | n | n | n
COc1ccccc1OCC(=O)/C=C1/N(C)c2ccccc2C1(C)C | n | n | n | 10µM | n | n
COc1ccc(NC(=O)CCN2CCN(C/C=C/c3ccccc3)CC2)cc1 | n | n | n | n | n | n
CCOc1cc(/C=N/NS(=O)(=O)c2ccccc2)ccc1OS(=O)(=O)c1ccc(C)cc1 | n | n | n | 8.9µM | n | n
COc1ccc(CCN2C(=O)N(c3ccc(C)cc3)C(=O)C2CC(=O)Nc2ccc(F)cc2)cc1 (stereo unspecified) | n | n | n | 7.94µM | n | n
OCCN(CCO)CC(O)COc1ccc(C23CC4CC(CC(C4)C2)C3)cc1 (stereo unspecified) | n | n | u | 2.82µM | u | n
Cc1ccc(-n2ncc3c(NC4CCCCC4)ncnc32)cc1 | n | n | x | 10µM | n | n
Cc1cccc(NC(=S)NCCc2ccccc2)n1 | n | n | n | u | 4µM | n
CCOC(=O)N1CCN(Cc2ccc(O)c3ncccc23)CC1 | n | n | n | 5µM | n | n
Clc1ccc(C=Nc2ccccc2Cc2ccccc2)cc1 | x | n | x | x | x | x
SMILES | PTHR1 ag | LDHA inh | GLP-1R agonist | GLP-1R inv ag | HEK293 tox | mIDH1 inhibitor
Cc1cc(C)c(S(=O)(=O)Nc2ccc3c4c(cccc24)CC3)c(C)c1 | n | n | n | 4.5µM | n | n
CCN(CC)CCNC(=O)COc1ccc(OC)cc1 | n | n | n | n | n | n
CC(C)N1C(=O)C(NC(=O)C(=O)NCCc2c[nH]c3ccc(F)cc23)c2ccccc21 (stereo unspecified) | x | n | x | x | x | x
CCN1CCN(c2ncc3c(n2)CCN(Cc2cc(F)cc(F)c2)C3)CC1 | n | n | x | u | n | n
S=C(NCCc1ccccc1)Nc1ccccn1 | n | n | n | u | n | n
C=CCN1CCN(C(=O)/C=C/c2ccccc2)CC1 | x | n | x | x | x | x
Cc1ccc(CN(Cc2ccco2)C(=O)COc2cc(C)c(Cl)c(C)c2)cc1 | n | n | x | u | n | n
Cc1ccc(C)c(N2CCN(C(=O)C3CCCN(Cc4nc(-c5cccc(Cl)c5)oc4C)C3)CC2)c1 (stereo unspecified) | n | n | x | n | n | n
CC1(C)Cc2ccccc2-c2nc3ccccc3c(=O)n21 | n | n | n | 7.94µM | n | n
COCC(=O)Nc1cccc(NC(=O)C2CCC2)c1 | x | n | x | x | x | x
Cc1ccsc1C(=O)OCC(=O)OC1CC(C)CCC1C(C)C (stereo unspecified) | x | n | x | x | x | x
COc1ccccc1NC(=O)N(Cc1ccco1)Cc1cc2cccc(C)c2[nH]c1=O | n | n | n | 11µM | n | n
COc1cccc(N/C(SCc2ccccc2F)=C(/C#N)C(=O)NCc2cccs2)c1 | n | n | n | 5µM | n | n
CC12CCC(C(=O)N3CCc4ccccc43)(CC1=O)C2(C)C (stereo unspecified) | n | n | n | 13µM | n | n
O=C(N/N=C\C=C\c1ccc([N+](=O)[O-])o1)c1cccs1 | n | -30.1 | n | n | n | n
Cc1[nH]c(C(=O)N2CCC(CC(=O)NCc3ccc4c(c3)OCO4)CC2)c(C)c1C(=O)OC(C)C | x | n | x | x | x | x
CC(=O)NCCNC(=O)CSc1nc(C2CC2)nc2ccccc12 | x | n | x | x | x | x
Cc1cc(C)nc(OC(C(=O)O)C(OCCc2ccccc2)(c2ccc(F)cc2)c2ccc(F)cc2)n1 (stereo unspecified) | n | n | n | 10µM | n | n
COC(=O)c1cc(Cl)cc2c(C)c(C3(O)CCCCC3)[nH]c12 | n | n | n | 7.1µM | n | n
Cc1ccc([C@H]2C(C(=O)O)=C[C@@H](C(C)(C)C)N2S(=O)(=O)c2ccc(C)cc2)cc1 | n | n | n | n | n | n
O=C(c1ccccc1F)N(Cc1nc2ccccc2c(=O)[nH]1)C1CCCC1 | n | n | n | 10µM | u | n
CCCCc1cc(=O)oc2cc(OCC(=O)NCc3ccc(S(N)(=O)=O)cc3)ccc12 | x | n | x | x | x | x
COc1ccc(Cl)cc1NC(=O)Cc1coc2cc(C)c(C)cc12 | x | n | x | x | x | x
CC(C)CC(=O)N1CCC(NC(=O)Cc2c[nH]c3ccccc23)CC1 | x | n | x | x | x | x
Cc1sc2nc(C3CC3)nc(N3CCN(C(=O)c4ccc(F)cc4)CC3)c2c1C | n | n | n | 10µM | n | n
SMILES | PTHR1 ag | LDHA inh | GLP-1R agonist | GLP-1R inv ag | HEK293 tox | mIDH1 inhibitor
COc1ccc(OCC(=O)Nc2ccc3oc(-c4ccccc4F)nc3c2)cc1 | x | n | x | x | x | x
CCC(C)(C)n1nnnc1CN(Cc1cccs1)Cc1cc2cc(OC)ccc2[nH]c1=O | n | n | n | n | u | n
COc1ccc(/C=C(/C#N)C(=O)Nc2ccc(C34CC5CC(CC(c6ccccc6)(C5)C3)C4)cc2)cc1 | x | n | x | x | x | x
CCN(CC)C(=O)/C=C/c1csc(C)n1 | x | n | x | x | x | x
COc1ccc(CCN2C(=S)N(C)C(=O)C2CC(=O)Nc2ccc(OC)cc2)cc1 (stereo unspecified) | n | n | n | u | n | n
CCCNC(=O)NC(=O)CSc1nc2ccccc2c(=O)n1CC | x | n | x | x | x | x
Cc1ccc(S(=O)(=O)N2CCOCC2)cc1NC(=O)CNCc1ccc(Cl)cc1Cl | n | n | n | u | n | n
Cc1ccc(C(=O)Nc2ccccc2C(=O)N2CC3(C)CC2CC(C)(C)C3)cc1 (stereo unspecified) | n | n | n | 10µM | n | n
